We go through 98 molecules from PubChem BioAssay AID463173 (ICCB-Longwood Screening Facility, Harvard Medical School, 2010).

The campaign covered roughly 52,000 compounds. About 4,300 (8.3%) were called active. The sample as a whole holds a higher share of actives than the screen did. A number with no mark means an inactive call. Cut-off read from the data, not from the text of the source: active = survival mostly below about 52% (no sharp cut-off); inactive = mostly above about 56%.

This experiment has as its system DeltatarO mutant. The experiment can be described thus: S. aureus survival, RN4220 and DeltatarO strains – OD600, teichoic acid synthesis inhibitors, primary screen (AID 463173). The conditions noted are these: S. aureus RN4220 wild type/DeltatarO growth, OD600, 18 h, stronger effect = lower value, screened at 18.75 µg/mL (by protocol).
For `Cc1ccc(S(=O)(=O)Nc2nc(C)c(NC(=O)NC3C=NN=C3)s2)cc1`, the survival is 90%.

With `CCN1c2ccccc2-c2nc(SCC(=O)Nc3c(C)cc(C)cc3C)ncc2S1(=O)=O`, the survival is 102%.

On to `O=C(Nc1ccc(Cl)cc1)N1CCC(CN2CCCC2)CC1`, for which the survival was 84%.

For `COc1cccc(-c2nnc3n(Cc4ccc(F)cc4)c(=O)c4ccccc4n23)c1`, the survival is 84%.

With `COC(=O)c1ccc(OC)c(CN2CCCN(Cc3ccc(C)cc3)S2(=O)=O)c1`, the survival was 20% (active).

Consider `O=c1[nH]c2ccccc2nc1/C=C(\O)c1ccccc1`, for which the survival is 83%.

For `Cc1cc(F)ccc1NC(=O)c1sc2nc(-c3cccs3)ccc2c1N`, the survival is 45% (active).

As to `COc1ccc(N2CCN(C(CNC(=O)C(=O)NCc3cccnc3)c3cccnc3)CC2)cc1` (stereo not drawn), the survival is 102%.

For the molecule `CCN(CC)c1ccc(NC(=O)CCS(=O)(=O)c2cccc3nsnc23)c(C)c1`, the survival is 44% (active).

On to `CC(C)n1c(=O)c2oc3ccccc3c2n(Cc2ccccc2F)c1=O`, for which the survival was 50%.

With `CC(C)(C)C1CCc2c(sc(NC(=O)c3noc4c3CCCC4)c2C#N)C1` (stereo not drawn), the survival is 53%.

In the case of `COc1ccc(N2CCN(C(=O)Cn3ncc4c3-c3cc(C)ccc3OC4)CC2)cc1`, the survival was 122%.

`CCOc1ccc(NC(=O)CSc2ncn[nH]2)cc1`: the survival was 67%.

Turning to `Cc1ccc(NC(=O)CN2C(=O)CCn3nc(-c4cccn4C)cc32)c(Cl)c1`, the survival is 115%.

With `COC(=O)c1ccc(CSc2nc3c([nH]c4ccccc43)c(=O)n2-c2cc(C)cc(C)c2)o1`, the survival was 8% (active).

Regarding `CCCS(=O)(=O)N1CCC(N2CCN(Cc3ccc(F)cc3)C(=O)C2=O)CC1`, the survival is 83%.

For the molecule `Fc1ccccc1Nc1ncnc2c1nc1n2CCCCC1`, the survival is 68%.

For `COc1ccc(N2CC(NC(=O)c3ccc(OC(C)C)cc3)CC2=O)cc1` (stereo not drawn), the survival was 0% (active).

On to `CCc1cccc(NC(c2ccccc2)c2nnc(-c3ccccc3F)o2)c1` (stereo not drawn), for which the survival was 11% (active).

In the case of `CCOc1ccc(CCNC(=O)c2ccc(Cn3c(=O)c4cccn4c4cccnc43)cc2)cc1`, the survival was 93%.

On to `CCCCCNC(=O)c1cc2c(=O)n3ccccc3nc2n1C`, for which the survival is 54%.

`COc1ccc(Nc2ncc(C(=O)Nc3cccc(OC)c3)c3ccccc23)cc1`: the survival was 106%.

For the molecule `Cc1ccc(C(=O)NC2(C(F)(F)F)C(=O)Nc3c2c(=O)[nH]c(=O)n3CCc2ccccc2)cc1` (stereo not drawn), the survival was 74%.

`Cc1ccc(NC(=O)Cn2c(=O)oc3cc(S(=O)(=O)N4CCCC4)ccc32)cc1F`: the survival is 113%.

For `NC(CC(=O)OC1CCCCC1)C(=O)OC1CCCCC1` (stereo not drawn), the survival is 89%.

On to `CC1(C)N([O-])C2=C(CCCC2)[N+]1=O`, for which the survival was 83%.

With `CCOc1ccc(NC(=O)C2CCCN(c3cnccn3)C2)cc1` (stereo not drawn), the survival was 86%.

In the case of `COC(=O)c1cc2oc3ccccc3c2n1CC(=O)Nc1ccc(OC)c(OC)c1`, the survival is 79%.

`Cc1ccc(-c2nc3sc(CCNC(=O)c4ccc(F)c(F)c4)c(C)n3n2)cc1`: the survival was 76%.

On to `Cc1ccc(Cn2c(SCc3ccc(C(=O)N4CCCCC4)cc3)nc3ccncc32)cc1`, for which the survival was 7% (active).

On to `Cc1ccc(NC(=O)c2oc3ccc(S(=O)(=O)N4CCCCCC4)cc3c2C)cc1Cl`, for which the survival was 86%.

For the molecule `COC(=O)c1c(NC(=O)/C(C#N)=C/c2ccccc2)sc2c1C(C(=O)OC)CC2` (stereo not drawn), the survival was 58%.

In the case of `CCS(=O)(=O)Nc1cc(-c2cn3ccc(C)cc3n2)ccc1C`, the survival is 60%.

Regarding `Cc1ccccc1CN1CCCN(CC(=O)Nc2c(C)cccc2C)S1(=O)=O`, the survival is 93%.

Take `O=C(CSc1nc2c([nH]c3ccccc32)c(=O)n1-c1ccc(Cl)cc1)c1ccccc1`: the survival was 94%.

For `CC(=O)Nc1c(C(=O)O)oc2ccc(Cl)cc12`, the survival is 58% (active).

`COc1ccc(C(=O)Nc2cccc(-c3cn4ccsc4n3)c2)cc1OC`: the survival was 92%.

`COc1ccc(CNc2ccc(-c3ccc(OC)cc3)nn2)cc1`: the survival is 80%.

Regarding `O=c1c2sc3ccccc3c2n(Cc2ccc(Cl)cc2)c(=O)n1Cc1ccco1`, the survival was 83%.

`Cc1ccc(C(=O)Nc2ccc(S(=O)(=O)N3CCC(c4nc5ccccc5s4)CC3)cc2)cc1`: the survival was 61%.

With `CCCOc1ccc(C2c3c(oc4ccccc4c3=O)C(=O)N2c2nc(C)c(C(=O)OCC)s2)cc1` (stereo not drawn), the survival was 60%.

Take `O=C(C1CCN(c2nc3ccccc3[nH]2)CC1)N1CCN(c2ccccc2)CC1`: the survival was 89%.

Regarding `CC(C)c1ccc(CN(Cc2ccco2)c2cnc(S(C)(=O)=O)nc2C(=O)Nc2ccccc2)cc1`, the survival is 44% (active).

As for `Cc1ccc(C(=O)Nc2ccc(-c3nc4ccccc4s3)c(O)c2)c(C)c1`, the survival was 84%.

Turning to `COCCN(CCOC)C(=O)c1cc2c(=O)n3ccccc3nc2n1C`, the survival is 51%.

On to `CC(C)(C)c1ccc(C(=O)N2CCCC(c3nc4c(nnn4Cc4cccc(F)c4)c(=O)[nH]3)C2)cc1` (stereo not drawn), for which the survival was 7% (active).

For `COc1ccccc1NC(=O)C1CCCN(c2nnc(C)c3c(C)n(-c4ccccc4)nc23)C1` (stereo not drawn), the survival was 84%.

Regarding `CCc1ccc(OCCSc2nc3ccccc3n2CC(=O)N2CCCCC2)cc1`, the survival was 40% (active).

Turning to `Cc1ccc2c(=O)cc(C(=O)Nc3ccc(S(=O)(=O)N4CCCCCC4)cc3)oc2c1`, the survival is 106%.

As for `CCCc1cc(=O)oc2cc(C)c3c(-c4ccccc4)coc3c12`, the survival is 65%.

Consider `Cc1cc2c(=O)c(C(=O)c3ccncc3)cn(CC(=O)Nc3cccc(C)c3C)c2cc1C`, for which the survival was 94%.

As for `Cc1cc(C)cc(OCC(=O)NCCc2nc3ccccc3[nH]2)c1`, the survival was 109%.

For `COc1ccc(-c2cc(C(=O)OCC(=O)c3ccc(C)cc3)c3cccc(Cl)c3n2)cc1`, the survival was 65%.

As to `CC(=O)c1ccc(NC(=O)COCc2cc(-c3ccc(F)cc3)on2)cc1`, the survival is 102%.

As to `Cc1cccc(-n2ccnc2SCC(=O)Nc2nc3ccccc3s2)c1`, the survival is 93%.

As to `Cn1cccc1C(C(=O)NC1CCCCC1)N(C(=O)Cn1nnc2ccccc21)c1cnc2ccccc2c1` (stereo not drawn), the survival is 112%.

With `CCn1c(=O)c2cc(C(=O)N3CCN(c4cccc(OC)c4)CC3)sc2c2ccccc21`, the survival was 53% (active).

On to `Cc1ccc(CNc2cc(C)nc3nc(-c4cccc(C)c4)nn23)cc1`, for which the survival is 124%.

As for `CCCCN(CC)C(=O)CCn1c(=O)c2cccn2c2cccnc21`, the survival is 70%.

Consider `CCOC(=O)c1c(C)[nH]c(C)c1S(=O)(=O)NCC(=O)Nc1ccc(C)cc1C`, for which the survival was 72%.

Consider `COc1ccc(CNC(=O)C(=O)Nc2cccc(C)c2C)cc1`, for which the survival was 61%.

Consider `CCc1ccccc1NS(=O)(=O)c1ccc2[nH]cc(C(=O)N(CC(C)C)CC(C)C)c(=O)c2c1`, for which the survival is 84%.

For `CCOc1ccccc1NC(c1nnc(-c2ccccc2)o1)c1ccc(F)cc1Cl` (stereo not drawn), the survival was 1% (active).

Regarding `N#C/C(=C\c1ccc(-c2ccc(F)cc2F)o1)c1nc2ccccc2[nH]1`, the survival was 22% (active).

Regarding `Cc1cccc(-c2nc(SCc3ccc(Br)cc3)n3[nH]c(=O)cc3n2)c1`, the survival was 92%.

As to `Fc1ccc(-c2nc(-c3cccs3)c(-c3cccs3)[nH]2)cc1`, the survival is 64%.

As to `Cc1c(NC(=O)Nc2ccccc2C(F)(F)F)sc2nc3n(c(=O)c12)CCC(C)CC3` (stereo not drawn), the survival was 83%.

Take `Cc1ccc(C(=O)N(Cc2ccc(N(C)C)cc2)Cc2ccco2)cc1`: the survival was 73%.

With `COCCNC(=O)c1ccc2c(c1)N(Cc1c(F)cccc1Cl)C(=O)c1ccccc1S2`, the survival is 78%.

For `CC1Cc2ccccc2N1C(=O)CSc1nnc(-c2ccccc2Cl)o1` (stereo not drawn), the survival is 49% (active).

`CCCN(c1ccc(C(C)C)cc1)S(=O)(=O)c1ccc2c(c1)n(C)c(=O)c(=O)n2C`: the survival is 84%.

As to `CN(C(=O)c1ccccc1)C1CCS(=O)(=O)C1` (stereo not drawn), the survival is 90%.

`CCOC(=O)C1=C(CS(=O)(=O)c2cccc(C(F)(F)F)c2)NC(=O)NC1c1cccc(OC)c1` (stereo not drawn): the survival is 48%.

As to `Cn1c(=O)n(C)c2cc(N3CCOCC3)c(NS(=O)(=O)c3ccc(C(C)(C)C)cc3)cc21`, the survival was 81%.

As for `CCOc1ccccc1NC(=O)c1ccc2c(c1)CCN2S(C)(=O)=O`, the survival is 75%.

In the case of `O=C(O)CCCNc1ncnc2ccccc12`, the survival was 92%.

As to `CCN(CC)CCN(C(=O)c1ccc(C(=O)OC)cc1)c1nc2ccc(Cl)cc2s1`, the survival was -4% (active).

As to `Cc1cccc2nc(-c3ccccn3)c(Nc3ccccc3)n12`, the survival is 24%.

For `CCCc1oc2ccc(NS(=O)(=O)c3ccc(OCC)cc3)cc2c1C(=O)OCC`, the survival was 65%.

Take `COc1ccc2oc(-c3ccc(C)c(NC(=O)c4ccc5c(c4)OCCO5)c3)nc2c1`: the survival is 70%.

Regarding `CC(C)C(=O)Nc1ccc2nc(SCC(=O)N3CCc4ccccc43)sc2c1`, the survival was 97%.

For the molecule `Cc1cc(-n2c(C)nc3ccccc3c2=O)ccc1NC(=O)c1ccc([N+](=O)[O-])cc1`, the survival is 83%.

For `COC(=O)c1cc2oc(C)cc2n1Cc1ccc(C)cc1`, the survival was 69%.

`O=C(CSc1nc2ccccc2o1)Nc1ccc(S(=O)(=O)NC2CCCC2)cc1`: the survival is 66%.

Take `CCCN(CCC)C(=O)c1nn(C)c2c1CSc1ccc(C)cc1-2`: the survival is 92%.

On to `CCOc1cc(CNC(=O)c2cc(-c3ccc(Cl)s3)nc3ccccc23)ccc1OC`, for which the survival was 84%.

As to `Cc1cc(NS(=O)(=O)c2ccc(NC(=O)COc3cc(C)c(Br)cc3C(C)C)cc2)no1`, the survival is 13% (active).

`CCCN1C(=O)C(Cc2nc3ccccc3c(=O)n2-c2cccc(C)c2)c2ccccc21` (stereo not drawn): the survival is 36% (active).

Take `Nc1nonc1-c1nc2ccccc2n1Cc1cccc(Cl)c1`: the survival was 80%.

In the case of `CC(C)N(C(=O)c1cc2c(Cl)nc3ccccc3c2s1)C1CCCCC1`, the survival was 16% (active).

With `Cc1nn2c(=O)cc(COC(=O)c3ccc(NC(=O)c4cccc(Br)c4)cc3)nc2s1`, the survival is 97%.

Turning to `CC(C)c1ccc(-c2noc(SCC(=O)N3CCCCC3)n2)cc1`, the survival is 72%.

On to `CCOC(=O)c1cccc(NC(=O)CCS(=O)(=O)c2ccc(Br)s2)c1`, for which the survival is 71%.

As for `Cc1cccc(NC(=O)NC2COc3ccccc3C2)c1C` (stereo not drawn), the survival is 69%.

For the molecule `COc1ccc(NC(=O)CSc2nc(-c3ccc(OC)cc3)[nH]c2-c2ccc(OC)cc2)cc1`, the survival is 71%.

For `CCOC(=O)c1cnc2c(C(F)(F)F)cccc2c1Nc1cccc(C(=O)OC)c1`, the survival was 14% (active).

For the molecule `Cc1ccc(NC(=O)C2CCCN(c3ncnc4c3nc3n4CCCCC3)C2)cc1F` (stereo not drawn), the survival was 92%.

For `COc1ccccc1N(CC(=O)Nc1ccccc1C(F)(F)F)S(=O)(=O)c1ccc(C)cc1`, the survival was 64%.
